Results filed as inconclusive are left out. A number with no mark means an inactive call. Active and inactive are the calls of the source. The call rests on the fitted dose curve; in most records, active means well fitted inhibition curve with a large enough effect; inconclusive means small, poorly fitted or top-dose-only effect; inactive means no such curve, though single readings can be large or run the other way.
Biological target: Luciferin 4-monooxygenase (Photinus pyralis) (UniProt P08659)
Assay: Confirmatory firefly luciferase (FLuc) qHTS assay for identification of artifact compounds;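 on activity change, negative = inhibition: 0% = DMSO and -100% = no enzyme control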
Conditions: purified FLuc enzyme, luminescence, 5 min; series mostly up to 38.9 µM; activity change, negative = inhibition: at the top concentration
In short: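 Compounds mixed 15 min with 10 uM luciferin/10 uM ATP, then 10 nM firefly luciferase added for 5 min at pH 7.6. Luminescence percent inhibition, scaled to no-enzyme and DMSO controls, fitted to Hill equation.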
Potency means the concentration at half of the fitted maximal effect.

| SMILES | activity change, negative = inhibition | Potency |
| --- | --- | --- |
| O=C1C(c2ccc(F)cc2)N(CCc2ccc(Cl)cc2)C(=O)CN1C1CCCCC1 (stereo not given) | 1.88% | – |
| CC(=O)Nc1sc2c(c1-c1ccc(Cl)cc1)CCNC2 | 3.64% | – |
| CCOc1ccccc1NC(=O)CSc1nc2c(oc3ccccc32)c(=O)n1-c1ccc(F)cc1 | -1.76% | – |
| O=C(O)C1CC2CCCCC2N1C(=O)c1ccc(Cl)cc1 (stereo not given) | 4.1% | – |
| O=C(NCc1ccccc1)c1cnc2sc(N3CCCC3)nn2c1=O | 5.84% | – |
| COc1ccc(C2N(Cc3ccccc3)C(=O)c3ccccc3N2C)cc1COc1ccc(NC(C)=O)cc1 (stereo not given) | -3.87% | – |
| O=c1cc(-c2ccc(O)c(O)c2)oc2cc(O[C@@H]3O[C@@H](CO)[C@@H](O)[C@@H](O)[C@H]3O)cc(O)c12 | 6.06% | – |
| Cc1cccc(-c2noc(-c3cc(C(C)C)[nH]n3)n2)c1 | – | 6.12 µM (active) |
| CCC(=O)N1CCc2cc(CNC(=O)Nc3cc(OC)c(OC)c(OC)c3)ccc21 | 0.174% | – |
| CC1CCCCN1S(=O)(=O)c1cc2c3c(c1)CC(=O)N3CCC2 (stereo not given) | 2.48% | – |
| CC(CCc1ccccc1)NC(=O)Cn1c(=O)nc(-c2ccccc2F)c2cc(Cl)ccc21 (stereo not given) | -4.2% | – |
| O=C(Nc1nnc(-c2ccncc2)s1)Nc1cccc2ccccc12 | 11.8% | – |
| COc1ccc(-n2c(=O)c3ccc(C(=O)NCc4ccc(C)cc4)cc3n(Cc3ccc(Cl)cc3)c2=O)cc1 | 10.2% | – |
| Cc1ccccc1NS(=O)(=O)c1ccc2[nH]c3c(c2c1)CCCCC3 | 2.48% | – |
| COc1cccc(-c2nnc(Nc3nc4c(OC)cccc4s3)o2)c1 | -4.56% | – |
| CCCOC(=O)c1ccc(NC(=O)C2CC(=O)N(c3ccc(C)cc3)C2)cc1 (stereo not given) | -1.06% | – |
| Nc1ccc(F)cc1F | -3.57% | – |
| CC(=O)Nc1oc(-c2cccc3ccccc23)nc1C#N | 59.2% | – |

| SMILES | activity change, negative = inhibition | Potency |
| --- | --- | --- |
| CCOC(=O)c1ccccc1Nc1cc(C)nc2nc(-c3ccco3)nn12 | 4.05% | – |
| COc1ccc(NC(=O)c2cc(-c3ccccc3O)no2)cc1 | 28.6% | – |
| CCOC(=O)c1c(S(=O)(=O)N2CCCC(C(=O)Nc3cccc(C)n3)C2)c(C)n(C)c1C (stereo not given) | 8.05% | – |
| Cc1nc(-c2ccc(Cl)cc2)sc1CCNC(=O)c1ccco1 | -17.5% | – |
| Cc1cccc(C(=O)Nc2ccc(-c3nc4ncccc4o3)cc2C)c1 | -3.06% | – |
| O=C1c2ccccc2C(=O)N1c1cccc2cnccc12 | 1.35% | – |
| NCCCNCCCCNCCCNC(=O)CCc1ccc(O)cc1 | 2.14% [at 7.25 µM] | – |
| Cc1c(C(=O)N(C)C)sc2c1c(=O)n(-c1ccc(Cl)cc1)c(=O)n2Cc1ccccc1F | -4.76% | – |
| CC1CCN(c2nc3ccccc3nc2SCC(=O)Nc2ccccc2C(C)C)CC1 | 2.07% | – |
| O=C(Nc1ccc(Oc2ccccc2)cc1)Nc1nnc(-c2ccncc2)s1 | 0.508% | – |
| CN[C@@H]1[C@@H](O[C@H]2O[C@H](CO)[C@@H](N)[C@H](O)[C@H]2O)O[C@H]2C[C@@H](N)[C@@H](O[C@H]3[C@H](O)[C@@H](O)[C@H](N)C[C@@H]3N)O[C@@H]2[C@@H]1O | -2.91% [at 13.1 µM] | – |
| CCC(Sc1ncc(S(=O)(=O)c2ccc(Cl)cc2)c(=O)[nH]1)C(=O)Nc1ccc(OC)cc1 (stereo not given) | 1.34% | – |
| COc1cccc(C2c3c(ncn(-c4cccc(C#N)c4)c3=N)Oc3ccc4ccccc4c32)c1 (stereo not given) | -7.28% | – |
| COC(=O)c1scc(-c2ccc(C)cc2)c1S(=O)(=O)Nc1ccc(NC(C)=O)cc1 | 1.57% | – |
| CCOC(=O)c1c(S(=O)(=O)NCC(=O)N2CCN(c3cc(C)ccc3C)CC2)c(C)n(C)c1C | 3.41% | – |
| COc1cccc(NCc2ccc(O)c3ncccc23)n1 | 10.5% | – |
| COCCn1c(C)cc(O)c(C(c2ccc(OC)cc2)N2CCN(c3ccccc3)CC2)c1=O (stereo not given) | -0.651% | – |

Source: PubChem BioAssay AID1845227 (National Center for Advancing Translational Sciences (NCATS), 2023)
